The source of these data is PubChem BioAssay AID720549 (National Center for Advancing Translational Sciences (NCATS), 2013).

Structures are written as SMILES. Records with an inconclusive call do not appear. Where a call stands in place of a potency, no number is given. The source made the active and inactive calls. The call rests on the fitted dose curve; in most records, active means well fitted inhibition curve with a large enough effect; inconclusive means small, poorly fitted or top-dose-only effect; inactive means flat fitted curve, though single readings scatter.

In the test the target is RecQ-like DNA helicase BLM (Homo sapiens) (UniProt P54132). The test can be described thus: qHTS for Inhibitors of Bloom's syndrome helicase (BLM): Helicase ATPase Orthogonal Confirmatory Assay for SAR. The note with it: purified BLM helicase ATPase activity assay; series mostly up to 57.1 µM. The procedure, abridged: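 Purified BLM (2 nM) in Tris-HCl pH 8.0 with MgCl2, DTT, Tween-20, preincubated 15 min with compound. Reaction with 200 nM ssDNA and 100 uM ATP ran 15 min; ADP-Glo luminescence, four-parameter Hill fit.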
Chain of RecQ-like DNA helicase BLM (Homo sapiens) (P54132 whole entry, looked up): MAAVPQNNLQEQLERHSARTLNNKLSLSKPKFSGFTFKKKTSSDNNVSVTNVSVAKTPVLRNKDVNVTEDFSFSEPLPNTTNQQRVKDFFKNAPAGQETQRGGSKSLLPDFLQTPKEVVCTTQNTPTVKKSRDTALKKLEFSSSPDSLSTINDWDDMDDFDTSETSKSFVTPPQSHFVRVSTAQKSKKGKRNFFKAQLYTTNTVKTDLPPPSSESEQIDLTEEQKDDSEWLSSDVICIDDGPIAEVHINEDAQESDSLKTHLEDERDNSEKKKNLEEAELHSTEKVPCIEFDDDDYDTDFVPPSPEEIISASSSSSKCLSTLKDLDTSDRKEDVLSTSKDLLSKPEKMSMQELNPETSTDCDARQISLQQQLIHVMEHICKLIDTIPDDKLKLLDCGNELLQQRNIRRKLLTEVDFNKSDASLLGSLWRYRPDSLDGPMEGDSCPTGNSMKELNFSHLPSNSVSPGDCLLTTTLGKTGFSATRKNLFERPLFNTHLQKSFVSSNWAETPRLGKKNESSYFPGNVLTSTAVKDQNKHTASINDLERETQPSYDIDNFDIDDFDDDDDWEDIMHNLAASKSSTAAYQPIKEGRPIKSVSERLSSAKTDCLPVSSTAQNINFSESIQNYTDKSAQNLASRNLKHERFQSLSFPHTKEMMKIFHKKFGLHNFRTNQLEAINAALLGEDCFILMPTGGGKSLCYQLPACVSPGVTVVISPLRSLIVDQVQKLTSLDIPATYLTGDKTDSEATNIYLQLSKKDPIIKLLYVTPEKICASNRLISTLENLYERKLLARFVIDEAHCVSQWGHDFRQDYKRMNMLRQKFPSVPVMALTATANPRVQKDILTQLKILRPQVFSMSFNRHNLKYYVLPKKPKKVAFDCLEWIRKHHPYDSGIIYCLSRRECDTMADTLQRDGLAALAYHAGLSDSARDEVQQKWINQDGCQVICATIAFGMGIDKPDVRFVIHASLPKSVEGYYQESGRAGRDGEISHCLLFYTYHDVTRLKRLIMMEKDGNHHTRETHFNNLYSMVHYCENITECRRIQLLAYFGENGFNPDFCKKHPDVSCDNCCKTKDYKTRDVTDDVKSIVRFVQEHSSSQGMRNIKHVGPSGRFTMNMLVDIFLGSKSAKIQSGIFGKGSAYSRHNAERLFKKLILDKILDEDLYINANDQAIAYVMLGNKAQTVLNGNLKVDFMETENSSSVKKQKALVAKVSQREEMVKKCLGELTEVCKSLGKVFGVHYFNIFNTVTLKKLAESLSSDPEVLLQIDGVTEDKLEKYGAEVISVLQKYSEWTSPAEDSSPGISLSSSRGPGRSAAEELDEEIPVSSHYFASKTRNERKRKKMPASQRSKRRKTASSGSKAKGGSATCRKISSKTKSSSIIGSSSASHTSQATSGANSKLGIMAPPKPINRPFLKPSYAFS
As to `O=C(Nc1ccc2ccccc2c1)Nc1nnc(-c2ccccc2F)s1`, the Potency result was “inactive”.

`O=C(Nc1ccc(Cl)c([N+](=O)[O-])c1)Nc1nnc(-c2ccc(F)cc2)s1`: the Potency result is “inactive”.

For `O=C(Nc1ccc2sccc2c1)Nc1nnc(-c2cccnc2)s1`, the Potency entry was “inactive”.

In the case of `O=C(Nc1ccc(Cl)c(Cl)c1)Nc1nnc(C2CCCCC2)s1`, the Potency entry is “inactive”.

Consider `O=C(Nc1ccc(-c2ccccc2)cc1)Nc1nnc(-c2ccncc2)s1`, for which the Potency entry is “inactive”.

Take `Cc1cc(NC(=O)Nc2nnc(-c3ccncc3)s2)ccc1F`: the Potency entry was “inactive”.

`N#Cc1cc(NC(=O)Nc2nnc(-c3ccncc3)s2)ccc1F`: the Potency was 1.02 µM (active).

For `O=C(NCc1ccccc1)Nc1nnc(-c2ccncc2)s1`, the Potency entry was “inactive”.

Turning to `Cc1cc(NC(=O)Nc2nnc(-c3ccncc3)s2)ccc1C#N`, the Potency was 1.29 µM (active).

On to `CN1CCN(c2nnc(NC(=O)Nc3ccc(Cl)c(Cl)c3)s2)CC1`, for which the Potency result was “inactive”.

With `CC(C)(C)c1ccc(-c2nnc(NC(=O)Nc3ccc4ccccc4c3)s2)cc1`, the Potency result is “inactive”.

Regarding `O=C(Nc1ccc2ccccc2c1)Nc1nnc(-c2ccc(Cl)cc2Cl)s1`, the Potency result was “inactive”.

For the molecule `O=C(Nc1ccc(F)c(C(F)(F)F)c1)Nc1nc(-c2ccncc2)cs1`, the Potency result was “inactive”.

Take `Nc1ccc(-c2nnc(NC(=O)Nc3ccc(Cl)c(Cl)c3)s2)cc1`: the Potency result was “inactive”.

On to `O=C(Cc1ccc2ccccc2c1)Nc1nnc(-c2ccncc2)s1`, for which the Potency was 16.2 µM (active).

For `O=C(Nc1ccc(-n2ccnc2)c(F)c1)Nc1nnc(-c2ccncc2)s1`, the Potency is 14.5 µM (active).

For `O=c1c(Nc2ccc(F)c(C(F)(F)F)c2)c(Nc2nnc(-c3ccncc3)s2)c1=O`, the Potency result is “inactive”.

With `O=c1c(Nc2ccc(Cl)c(Cl)c2)c(Nc2nnc(-c3ccncc3)s2)c1=O`, the Potency was 6.46 µM (active).

Regarding `Cc1cc(NC(=O)Nc2cccc(-c3ccncc3)n2)ccc1Br`, the Potency result was “inactive”.

With `O=C(Nc1ccc(Br)cc1)Nc1nnc(-c2ccncc2)s1`, the Potency is 8.13 µM (active).

In the case of `O=C(Nc1ccc(N2CCOCC2)c(F)c1)Nc1nnc(-c2ccncc2)s1`, the Potency result was “inactive”.

For `O=C(Nc1ccc(Cl)c(Cl)c1)Nc1nnc(-c2ccncc2)s1`, the Potency was 6.46 µM (active).

Turning to `Cc1ccccc1-c1nnc(NC(=O)Nc2ccc3ccccc3c2)s1`, the Potency result is “inactive”.

For `O=C(Nc1nnc(-c2ccncc2)s1)Nc1ccc(Cl)c2ccccc12`, the Potency result was “inactive”.

Turning to `CCOc1ccc(NC(=O)Nc2ccc(-c3nc4ccccc4[nH]3)cc2)cc1`, the Potency result was “inactive”.

Regarding `N#Cc1cc(NC(=O)Nc2nnc(-c3ccncc3)s2)ccc1Br`, the Potency was 0.646 µM (active).

In the case of `CC(=O)c1ccc(NC(=O)Nc2nnc(-c3ccncc3)s2)cc1`, the Potency result was “inactive”.

As for `O=C(Nc1ccc2sccc2c1)Nc1nnc(-c2ccncc2)s1`, the Potency was 7.25 µM (active).

With `Cc1cc(NC(=O)Nc2nnc(C3CCCCC3)s2)ccc1Br`, the Potency entry is “inactive”.

Regarding `N#Cc1cc(NC(=O)Nc2nnc(-c3ccncc3)s2)ccc1-c1ccc[nH]1`, the Potency was 7.25 µM (active).

As to `S=C(Nc1ccc(Cl)c(Cl)c1)Nc1nnc(-c2ccncc2)o1`, the Potency entry is “inactive”.

For the molecule `Cc1cc(C)c(-c2nnc(NC(=O)Nc3ccc4ccccc4c3)s2)c(C)c1`, the Potency entry is “inactive”.
